Assay [1] in a line: qHTS for differential inhibitors of proliferation of Plasmodium falciparum line HB3 (AID 1886).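 Also: parasites grown with compound for 72 h before SYBR Green readout.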 Also: potency is read from the fitted curve at half-maximal effect. The following applies: Potency: Plasmodium falciparum HB3 proliferation inhibition.
Assay [2] addresses Ferritin light chain (Equus caballus) (UniProt P02791). The assay is described as follows: qHTS Validation Assay for Identification of Novel General Anesthetics (AID 2323). Also: series mostly up to about 77 µM. The method, boiled down: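 Competitive displacement of the profluorescent anesthetic 1-AMA (50% saturated, PBS) from 10 uM apoferritin, 10 min, room temperature. Activity is normalized 380/535 nm fluorescence; concentration-response fitted with a four-parameter Hill equation.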

The target of assay [3] is ATP-dependent DNA helicase Q1 (Homo sapiens) (UniProt P46063). The experiment in a line: qHTS Validation Assay for Inhibitors of RecQ-Like Dna Helicase 1 (RECQ1) (AID 2353). The method, boiled down: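 50 nM RECQ1T1 preincubated 15 min with compound in Tris pH 8.0 buffer with MgCl2, DTT, Tween-20 and 2.5 ug/ml poly(dI-dC); started with 200 nM TAMRA/BHQ-2 forked duplex and 2 mM ATP. Unwinding read as fluorescence (525/598 nm), two reads 2 h apart.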

Assay [4] can be described thus: Cytometric Cell-Based qHTS for Inhibitors of the mTORC1 Signaling Pathway in MEF (Tsc2-/-, p53-/-) Cells (AID 2660).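 Also: percent of cells above a phospho-rpS6 to PI ratio cutoff in each well; series mostly up to about 38 µM.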 The method, boiled down: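 Immunofluorescence qHTS of rpS6 Ser235/236 phosphorylation: MEFs (Tsc2-/-, p53-/-) treated 24 h, 37 C, in DMEM + 10% FBS. Alexa-488 signal normalized to PI count, referenced to rapamycin (7.5 nM) and DMSO; PI cell number recorded for viability.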

Assay [5] can be described thus: High Content Imaging Cell-Based qHTS for Inhibitors of the mTORC1 Signaling Pathway in MEF (Tsc2-/-, p53-/-) Cells (AID 2666). In a few lines: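 Phospho-rpS6 (Ser235/236) immunofluorescence, normalized and scored as % positive cells using rapamycin and DMSO controls, was read in empty-vector Tsc2-/-, p53-/- MEFs after 24 h compound exposure at 37 C; propidium iodide counted cells.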

Assay [6] in a line: High Content Imaging Cell-Based qHTS for Inhibitors of the mTORC1 Signaling Pathway in MEF Cells (AID 2667). Also: potency is read from the fitted curve at half-maximal effect. The method, boiled down:
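WT MEFs (Tsc2-/-, p53-/- re-expressing Tsc2), in DMEM + 10% FBS, were treated with compound for 24 h at 37 C. Cells were then fixed and stained for phospho-rpS6 Ser235/236 with propidium iodide as cell count. Values are % positive cells, with thresholds set against rapamycin-treated cells.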

Assay [7] can be described thus: Cytometry Cell-Based qHTS for Inhibitors of the mTORC1 Signaling Pathway in MEF cells (AID 2668). Also: potency is read from the fitted curve at half-maximal effect. In a few lines:
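Phospho-rpS6 (Ser235/236) immunofluorescence over PI signal, scored as % positive cells using thresholds from 7.5 nM rapamycin and DMSO wells, after 24 h compound exposure of WT-Tsc2-rescued Tsc2-/-, p53-/- MEFs. PI cell count recorded for viability.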

Assay [8] in a line: Validation screen for small molecules that induce DNA re-replication in MCF 10A normal breast cells (AID 463097). Also: nearly all actives have a fitted effect of over 60% in size. Also: potency is read from the fitted curve at half-maximal effect. The method, boiled down: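 Read-out is Hoechst total nuclear intensity by fluorescence scanning imager, flagging increased high-DNA-content nuclei. Compounds were incubated with MCF 10A cells for 48 hr (37 C, 5% CO2) before 40 min staining.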
For assay [9], the target named is Ubiquitin carboxyl-terminal hydrolase 2 (Homo sapiens) (UniProt O75604). The assay is described as follows: qHTS Validation Assay for Inhibitors of Ubiquitin-specific Protease USP2a Using CHOP2 as the Reporter (AID 463106). The method, boiled down: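 USP2 core (10 nM final) was preincubated with compound 30 min at RT in pH 8.0 Tris/CaCl2/beta-ME/CHAPS buffer. Ub-CHOP2 and reporter substrate (25 nM final each) were then added, with fluorescence (Ex 485/Em 531) read after 60 min. Data were normalized to NEM full inhibition and fitted to concentration-response curves.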

Assay [10] has as its target DNA polymerase III PolC-type (Bacillus subtilis (strain 168)) (UniProt P13267). The assay is described as follows: qHTS Validation Assay for the Inhibitors of DNA Replication in Gram-Positive Bacteria (AID 485295).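 Also: reconstituted holoenzyme with PolC plus beta clamp SSB and primase; PicoGreen fluorescence of double-stranded DNA made on primed circular M13 template; series mostly up to about 57 µM.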 The method, boiled down: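 Double-stranded DNA product detected by PicoGreen fluorescence after EDTA quench. Compound incubated with B. subtilis holoenzyme (PolC, beta subunit, SSB, primase) before substrate addition; primed replication of M13Gori with dNTPs and NTPs at room temperature; DMSO defines 0% inhibition.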

The target in assay [11] is Tumor susceptibility gene 101 protein (Homo sapiens) (UniProt Q99816). The assay is described as follows: qHTS Validation Assay for Iinhibitors of HIV-1 Budding by Blocking the Interaction of PTAP/TSG101 (AID 485342; calls by dose curve). The method, boiled down: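 Fluorescence polarization of 50 nM FITC-PTAP peptide bound to 10 uM Tsg101 binding domain was read after 20 min room-temperature incubation with compounds, in 10 mM HEPES pH 7.5, 0.15 M NaCl, 0.01% Tween 20.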

Assay [12] can be described thus: qHTS Validation Assay to Find Inhibitors of Chronic Active B-Cell Receptor Signaling (AID 485345; active = well fitted curve in the direction sought with a large enough effect in the main read-out, with a control signal flat, not every such curve was filed as active). The method, boiled down:
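TMD8 ABC-DLBCL cells stably carrying doxycycline-inducible IkappaBalpha–green luciferase fusion plus unfused red luciferase; compounds 46 uM to 3 nM, 4 h at 37C with doxycycline. Corrected green/red luminescence ratio normalized to 10 uM MG-132 and basal cell wells; curves fitted.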

Assay [13] has as its target Beta-2 adrenergic receptor (Homo sapiens) (UniProt P07550). The experiment in a line: qHTS validation assay of beta-arrestin-biased ligands of beta2-adrenergic receptor (AID 485366). The method, boiled down: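 Arrestin-recruitment (Tango) reporter: ligand-bound beta2-AR recruits beta-arrestin, releasing tTA, which upregulates luciferase. Titrations of up to 46 microM incubated 18 hr at 37 degrees C before luminescent readout.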

Assay [14] has as its target ATP-dependent 6-phosphofructokinase (Trypanosoma brucei brucei) (UniProt O15648). The experiment in a line: qHTS Validation Assay to Find Inhibitors of T. brucei phosphofructokinase (AID 485368). The following applies: outcome: dose series up to 57.5 µM. The method, boiled down: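 Steps: substrate mix (0.5 mM F6P, 0.1 mM ATP, MgCl2, TEA pH 8.0); compound; 1.25 nM T. brucei PFK; 45 min RT; ATP depletion 10 min; ADP-to-ATP detection 10 min; luminescence read; curve fitting and classification.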

Assay [15] in a line: Quantitative high throughput screen for delayed death inhibitors of the malarial parasite plastid, 48 hour incubation (AID 488752). Also: nearly all actives have a fitted effect of over 65% in size. The method, boiled down: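 One parasite generation (48 h, 37 C, 5% CO2) of luciferase-reporter P. falciparum in erythrocytes is run with test compound; decreased luminescence indicates inhibited growth.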
Assay [16] has as its target Thioredoxin reductase 1, cytoplasmic (Rattus norvegicus) (UniProt O89049). The experiment in a line: qHTS Assay for Substrates of Mammalian Selenoprotein Thioredoxin Reductase 1 (TrxR1) (AID 488772).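 Also: NADPH fluorescence in the first read after selenite addition and not the 8 min delta; series mostly up to about 57 µM; a drop in NADPH fluorescence below the no-compound background marks a TrxR1 substrate.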 In a few lines:
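Quantitative HTS in Tris-HCl buffer at pH 7.5 with EDTA and Tween-20, using rat TrxR1, 400 uM NADPH and 400 uM selenite (final). A fall in initial NADPH fluorescence relative to background marked substrate behaviour.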

Assay [17] can be described thus: Quantitative high throughput screen for delayed death inhibitors of the malarial parasite plastid, 96 hour incubation (AID 488745). Also: nearly all actives have a fitted effect of over 70% in size. Also: potency is read from the fitted curve at half-maximal effect. The method, boiled down:
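Growth of reporter-bearing P. falciparum in red cells is measured after 96 h with compound, covering two erythrocytic cycles. Luminescence from the integrated luciferase serves as the growth signal.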

Assay [18] concerns the target RecQ-like DNA helicase BLM (Homo sapiens) (UniProt P54132). The assay is described as follows: qHTS Validation Assay for Inhibitors of Bloom's syndrome helicase (BLM) (AID 2364). The method, boiled down: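 50 nM BLM preincubated 15 min at room temperature with compound in pH 8.0 Tris buffer containing 2.5 ug/ml poly(dI-dC); started with 200 nM TAMRA/BHQ-2 forked duplex and 2 mM ATP (final). Unwinding read as TAMRA fluorescence increase, two reads 2 h apart.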

Inconclusive results are not listed. Active and inactive are the calls of the source. Unless noted, calls follow the shape of the dose curve; as a rule, active = well fitted curve in the direction sought with a large enough effect; inconclusive = small, poorly fitted or top-dose-only effect, or another doubt; inactive = no such curve, though single readings can be large; an effect the other way counts as inactive or inconclusive.

Sequence of Beta-2 adrenergic receptor (Homo sapiens) (P07550 whole entry, looked up): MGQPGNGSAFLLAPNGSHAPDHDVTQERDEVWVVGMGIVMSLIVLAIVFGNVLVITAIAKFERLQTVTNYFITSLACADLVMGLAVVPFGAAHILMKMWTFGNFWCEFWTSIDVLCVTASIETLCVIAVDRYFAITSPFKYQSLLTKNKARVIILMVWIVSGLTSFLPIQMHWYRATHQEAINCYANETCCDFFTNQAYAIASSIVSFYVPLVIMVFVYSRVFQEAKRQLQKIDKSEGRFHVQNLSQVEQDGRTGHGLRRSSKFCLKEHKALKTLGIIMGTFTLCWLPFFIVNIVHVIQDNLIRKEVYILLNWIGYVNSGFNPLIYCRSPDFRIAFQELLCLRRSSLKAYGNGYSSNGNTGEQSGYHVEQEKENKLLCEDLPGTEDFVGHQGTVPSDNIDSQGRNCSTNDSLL
Sequence of DNA polymerase III PolC-type (Bacillus subtilis (strain 168)) (P13267 whole entry, looked up): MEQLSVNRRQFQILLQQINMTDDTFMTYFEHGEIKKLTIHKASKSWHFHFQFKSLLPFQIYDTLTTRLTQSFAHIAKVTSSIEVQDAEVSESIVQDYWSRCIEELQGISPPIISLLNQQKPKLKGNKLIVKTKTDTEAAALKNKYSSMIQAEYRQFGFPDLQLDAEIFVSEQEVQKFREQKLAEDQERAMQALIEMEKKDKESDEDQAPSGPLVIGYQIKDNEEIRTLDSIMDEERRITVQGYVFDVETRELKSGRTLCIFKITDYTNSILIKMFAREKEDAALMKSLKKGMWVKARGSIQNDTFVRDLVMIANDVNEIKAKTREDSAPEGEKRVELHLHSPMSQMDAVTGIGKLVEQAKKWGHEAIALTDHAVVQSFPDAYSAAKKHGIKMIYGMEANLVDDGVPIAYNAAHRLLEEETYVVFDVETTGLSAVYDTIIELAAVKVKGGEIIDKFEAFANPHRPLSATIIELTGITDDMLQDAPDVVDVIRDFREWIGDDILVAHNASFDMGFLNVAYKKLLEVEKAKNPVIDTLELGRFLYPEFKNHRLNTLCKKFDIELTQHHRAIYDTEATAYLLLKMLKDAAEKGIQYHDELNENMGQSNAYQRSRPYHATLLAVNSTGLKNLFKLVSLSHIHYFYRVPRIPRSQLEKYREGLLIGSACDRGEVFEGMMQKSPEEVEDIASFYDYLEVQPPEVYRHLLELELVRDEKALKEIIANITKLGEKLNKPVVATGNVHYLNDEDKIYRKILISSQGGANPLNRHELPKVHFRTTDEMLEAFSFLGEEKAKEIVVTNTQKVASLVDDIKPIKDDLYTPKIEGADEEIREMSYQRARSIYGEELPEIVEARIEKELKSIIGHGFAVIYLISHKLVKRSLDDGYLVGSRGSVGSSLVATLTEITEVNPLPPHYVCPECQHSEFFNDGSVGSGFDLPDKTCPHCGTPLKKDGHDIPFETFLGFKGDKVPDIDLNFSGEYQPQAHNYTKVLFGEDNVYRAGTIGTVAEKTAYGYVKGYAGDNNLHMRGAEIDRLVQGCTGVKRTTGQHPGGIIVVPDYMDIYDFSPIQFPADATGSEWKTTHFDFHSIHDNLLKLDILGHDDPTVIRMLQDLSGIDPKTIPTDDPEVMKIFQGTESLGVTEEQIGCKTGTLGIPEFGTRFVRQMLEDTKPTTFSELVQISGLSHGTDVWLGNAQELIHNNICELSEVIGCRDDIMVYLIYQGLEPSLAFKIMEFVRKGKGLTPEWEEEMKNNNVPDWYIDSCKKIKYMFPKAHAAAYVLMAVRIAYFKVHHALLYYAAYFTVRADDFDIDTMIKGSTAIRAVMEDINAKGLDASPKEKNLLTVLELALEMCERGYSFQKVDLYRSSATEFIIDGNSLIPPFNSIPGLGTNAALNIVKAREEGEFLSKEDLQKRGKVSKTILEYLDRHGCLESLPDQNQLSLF
Sequence of Thioredoxin reductase 1, cytoplasmic (Rattus norvegicus) (O89049 whole entry, looked up): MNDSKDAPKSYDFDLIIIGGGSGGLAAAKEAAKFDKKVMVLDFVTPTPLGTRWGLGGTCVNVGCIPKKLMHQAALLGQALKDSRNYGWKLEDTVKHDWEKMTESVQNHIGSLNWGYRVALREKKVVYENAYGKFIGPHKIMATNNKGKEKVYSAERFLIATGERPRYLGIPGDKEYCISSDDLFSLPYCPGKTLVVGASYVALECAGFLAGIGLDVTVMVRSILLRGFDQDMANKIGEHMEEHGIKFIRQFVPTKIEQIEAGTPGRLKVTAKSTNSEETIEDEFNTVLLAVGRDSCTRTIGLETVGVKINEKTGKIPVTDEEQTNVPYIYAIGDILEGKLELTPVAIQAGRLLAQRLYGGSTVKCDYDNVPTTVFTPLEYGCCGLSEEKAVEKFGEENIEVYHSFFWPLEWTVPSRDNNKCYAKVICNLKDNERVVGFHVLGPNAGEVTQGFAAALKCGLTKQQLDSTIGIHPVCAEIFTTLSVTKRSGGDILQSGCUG
Sequence of Tumor susceptibility gene 101 protein (Homo sapiens) (Q99816 whole entry, looked up, the tested form may be a part): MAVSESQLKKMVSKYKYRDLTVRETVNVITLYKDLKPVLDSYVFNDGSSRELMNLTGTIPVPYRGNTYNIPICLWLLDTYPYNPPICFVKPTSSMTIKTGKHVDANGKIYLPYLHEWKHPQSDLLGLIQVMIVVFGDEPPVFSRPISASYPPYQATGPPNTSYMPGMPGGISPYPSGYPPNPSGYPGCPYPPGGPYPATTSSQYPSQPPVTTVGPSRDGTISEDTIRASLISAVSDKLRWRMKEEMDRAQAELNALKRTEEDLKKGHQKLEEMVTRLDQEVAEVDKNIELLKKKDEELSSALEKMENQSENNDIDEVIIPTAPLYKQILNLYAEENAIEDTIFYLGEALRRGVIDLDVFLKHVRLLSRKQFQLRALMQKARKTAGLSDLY
Sequence of Ferritin light chain (Equus caballus) (P02791 2-175 limits assumed): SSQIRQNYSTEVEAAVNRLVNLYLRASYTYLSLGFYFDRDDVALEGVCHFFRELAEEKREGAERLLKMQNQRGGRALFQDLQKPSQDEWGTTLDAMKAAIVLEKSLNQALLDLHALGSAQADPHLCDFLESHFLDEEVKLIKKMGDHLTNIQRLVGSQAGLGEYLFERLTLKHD
Sequence of ATP-dependent DNA helicase Q1 (Homo sapiens) (P46063 whole entry, looked up): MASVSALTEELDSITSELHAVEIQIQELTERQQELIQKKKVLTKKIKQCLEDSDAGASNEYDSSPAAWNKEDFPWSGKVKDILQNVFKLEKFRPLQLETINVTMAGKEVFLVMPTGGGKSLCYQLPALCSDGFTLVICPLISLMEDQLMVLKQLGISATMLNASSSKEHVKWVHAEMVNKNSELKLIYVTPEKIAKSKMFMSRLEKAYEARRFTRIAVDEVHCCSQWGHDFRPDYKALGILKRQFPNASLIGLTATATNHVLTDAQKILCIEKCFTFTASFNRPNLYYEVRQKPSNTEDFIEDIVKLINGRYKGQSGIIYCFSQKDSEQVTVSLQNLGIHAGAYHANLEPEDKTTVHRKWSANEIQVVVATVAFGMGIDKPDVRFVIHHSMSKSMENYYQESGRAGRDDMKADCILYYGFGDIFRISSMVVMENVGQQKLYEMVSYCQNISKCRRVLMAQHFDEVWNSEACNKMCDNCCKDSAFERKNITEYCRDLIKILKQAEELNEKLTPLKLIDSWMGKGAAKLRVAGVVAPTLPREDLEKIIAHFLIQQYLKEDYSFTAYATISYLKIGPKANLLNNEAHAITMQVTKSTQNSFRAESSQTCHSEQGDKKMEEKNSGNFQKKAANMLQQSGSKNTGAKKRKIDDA
Sequence of ATP-dependent 6-phosphofructokinase (Trypanosoma brucei brucei) (O15648 whole entry, looked up): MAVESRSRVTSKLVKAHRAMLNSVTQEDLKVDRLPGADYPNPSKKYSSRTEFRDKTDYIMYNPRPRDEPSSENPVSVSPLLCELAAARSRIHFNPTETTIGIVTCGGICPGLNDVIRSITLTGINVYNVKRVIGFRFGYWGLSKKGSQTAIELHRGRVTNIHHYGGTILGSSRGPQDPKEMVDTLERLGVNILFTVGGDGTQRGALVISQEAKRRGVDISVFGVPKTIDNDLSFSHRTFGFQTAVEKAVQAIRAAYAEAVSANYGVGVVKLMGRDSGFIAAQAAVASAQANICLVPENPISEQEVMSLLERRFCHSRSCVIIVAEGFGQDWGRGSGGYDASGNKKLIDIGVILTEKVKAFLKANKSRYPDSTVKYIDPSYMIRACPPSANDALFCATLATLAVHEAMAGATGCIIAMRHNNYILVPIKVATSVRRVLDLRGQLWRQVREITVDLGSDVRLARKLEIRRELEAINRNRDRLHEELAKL
Sequence of Ubiquitin carboxyl-terminal hydrolase 2 (Homo sapiens) (O75604 whole entry, looked up): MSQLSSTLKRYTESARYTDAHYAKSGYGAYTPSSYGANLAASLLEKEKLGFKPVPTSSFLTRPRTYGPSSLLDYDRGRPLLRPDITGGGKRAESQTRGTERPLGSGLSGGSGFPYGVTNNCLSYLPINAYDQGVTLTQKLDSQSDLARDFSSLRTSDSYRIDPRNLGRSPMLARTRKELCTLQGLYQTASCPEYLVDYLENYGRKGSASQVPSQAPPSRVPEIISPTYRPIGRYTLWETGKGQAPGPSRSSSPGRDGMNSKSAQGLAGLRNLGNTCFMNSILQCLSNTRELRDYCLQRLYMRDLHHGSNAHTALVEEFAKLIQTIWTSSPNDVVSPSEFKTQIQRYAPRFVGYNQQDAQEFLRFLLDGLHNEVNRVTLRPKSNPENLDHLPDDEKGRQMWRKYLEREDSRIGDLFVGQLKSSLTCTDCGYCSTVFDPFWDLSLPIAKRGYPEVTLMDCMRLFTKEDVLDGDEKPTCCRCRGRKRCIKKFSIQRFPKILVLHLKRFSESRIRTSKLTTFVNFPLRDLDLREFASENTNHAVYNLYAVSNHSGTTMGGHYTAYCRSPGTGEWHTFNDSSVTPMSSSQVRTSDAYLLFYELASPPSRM

Consider `CCCOc1ccccc1-c1nc2n[nH]nc2c(=O)[nH]1`, for which the Potency result in assay [1], in assay [3], in assay [5], in assay [6], in assay [7] and in assay [8] was “inactive” throughout. Besides, the Potency entry in assay [10], in [12] and in assay [15] was “inactive” throughout. Further, the result in assay [2], in [4], in [9], in [11], in assay [13] and in assay [14] was inactive. The result in [16] was inactive.

With `Fc1ccc(C(c2ccc(F)cc2)N2CCN(C/C=C/c3ccccc3)CC2)cc1`, the Potency is 10 µM (active) in [1], 12.6 µM (active) in assay [8] and 10.4 µM (active) in [17]. For the same compound, the compound was classed as inactive in [2], in assay [4], in assay [9], in [11], in assay [13] and in [16]. The Potency result in assay [3], in assay [5], in assay [6], in [7], in assay [10] and in assay [12] was “inactive” each time.

As to `CCC(=O)c1ccc2c(c1)N(CCCN(C)C)c1ccccc1S2`, the Potency in [1] was 11.2 µM (active); in assay [6], 16.5 µM (active). Moreover, the outcome in [2], in assay [4], in assay [9], in [11], in assay [13] and in assay [14] was inactive. Further, the Potency result in assay [3], in assay [18], in assay [5], in assay [10] and in assay [12] was “inactive” each time.

On to `NC/C=C/C(=O)O`, for which the Potency entry in assay [1], in [3], in assay [5], in assay [6], in assay [7] and in [8] was “inactive” in each case. Further, the Potency entry in [10], in assay [12], in [17] and in [15] was “inactive” each time. Besides, the compound was classed as inactive in assay [2], in assay [4], in [9], in assay [11] and in assay [13].

`Cc1nc2c([nH]1)c(=O)n(C)c(=O)n2Cc1ccco1`: the Potency result in assay [1], in assay [3], in assay [5], in assay [6], in assay [7] and in assay [8] was “inactive” each time. Besides, the Potency entry in assay [10], in [12], in assay [17] and in assay [15] was “inactive” in each case. Further, the compound was classed as inactive in [2], in assay [4], in [9], in [11], in [13] and in [14]. For the same compound, the result in [16] was inactive.

On to `CNC1(C)C2CCC(C2)C1(C)C` (stereo unspecified), for which the Potency result in [1], in assay [18], in assay [5], in assay [6], in assay [7] and in [8] was “inactive” throughout. For the same compound, the Potency entry in [10], in [12], in assay [17] and in [15] was “inactive” in each case. Also, the compound was classed as inactive in assay [2], in assay [4], in assay [9], in assay [11], in assay [13] and in assay [14]. In [16], the compound was classed as inactive.

Take `CCCN(CCC)CCc1cccc2c1CC(=O)N2`: the Potency result in [1], in [3], in assay [5], in assay [6], in [7] and in assay [8] was “inactive” in each case. Moreover, the Potency entry in assay [10], in assay [12], in assay [17] and in assay [15] was “inactive” in each case. Besides, the compound was classed as inactive in assay [2], in [4], in assay [9], in assay [11], in [13] and in [16].

On to `CC(=O)Nc1nnc(S(N)(=O)=O)s1`, for which the Potency entry in [1], in assay [3], in assay [5], in [6], in assay [7] and in assay [8] was “inactive” in each case. Besides, the Potency result in [10], in [12], in assay [17] and in assay [15] was “inactive” in each case. Besides, the outcome in assay [2], in assay [4], in assay [9], in [11], in [14] and in assay [16] was inactive.

`Cc1nc2sccn2c(=O)c1CCN1CCC(=C(c2ccc(F)cc2)c2ccc(F)cc2)CC1`: the Potency in assay [1] was 11.2 µM (active); in assay [7], 11.7 µM (active). Also, the result in assay [2], in assay [4], in assay [9], in assay [11], in assay [13] and in assay [16] was inactive. Further, the Potency entry in [3], in assay [5] and in assay [15] was “inactive” throughout.

The values above are taken from PubChem BioAssay (NCATS).
